High-throughput results as filed in PubChem BioAssay.
Most compounds without a hit are left out; they make up all but 21% or so of the library.
MRP1 act: activates MRP-1 | viability increase, % at 10 µM | H69AR cells + doxorubicin, viability rescue, CellTiter-Glo | 140,000 tested, 0.61% active;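 active = viability gain under doxorubicin at or above a set limit, the compound median plus 3 SD, cut at about 4.7% in these data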;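 also: MRP-1 overexpressing cells given doxorubicin 25 µM after compound pretreatment; 18-22 h compound pretreatment then 72 h with doxorubicin before readout; 0% = doxorubicin-only wells and 100% = vehicle-treated cells without doxorubicin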
CYP2C19 act: cytochrome P450 2C19 (human) activation | recombinant CYP2C19, luciferin-H EGE luminescence; stronger effect = higher value; 0 = fully inhibited enzyme, 1 = untreated enzyme | activation factor at 5 µM | 96,000 tested, under 10 active;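 active = activation factor of at least 2 at 5 µM in the primary screen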;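 also: 0 = wells with 2.5 mM tranylcypromine and 1 = vehicle-only wells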
Target sequence (P33261 whole entry, looked up): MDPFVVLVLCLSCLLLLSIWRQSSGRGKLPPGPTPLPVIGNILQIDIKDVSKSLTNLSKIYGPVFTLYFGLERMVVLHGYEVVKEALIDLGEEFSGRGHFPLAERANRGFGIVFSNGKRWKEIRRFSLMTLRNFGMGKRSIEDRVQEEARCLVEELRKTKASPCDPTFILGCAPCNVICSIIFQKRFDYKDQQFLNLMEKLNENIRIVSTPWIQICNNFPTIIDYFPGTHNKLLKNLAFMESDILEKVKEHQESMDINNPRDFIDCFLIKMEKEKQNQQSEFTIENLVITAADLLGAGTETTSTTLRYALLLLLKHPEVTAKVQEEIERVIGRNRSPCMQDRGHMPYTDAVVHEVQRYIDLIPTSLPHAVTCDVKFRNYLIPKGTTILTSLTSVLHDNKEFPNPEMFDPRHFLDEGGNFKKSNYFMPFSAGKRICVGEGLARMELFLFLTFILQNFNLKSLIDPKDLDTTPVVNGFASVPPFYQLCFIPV
CYP2C19 inhib: blocks human cytochrome P450 2C19 | 96,000 tested, 21% active | CYP2C19 Supersomes, luciferin-H EGE luminescence, 30 min | P33261 | inhibition, % at 5 µM;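 active = CYP2C19 inhibition above a set limit at 5 µM in the primary screen, cut at about 50% in these data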;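 also: plate controls were negative control wells for no effect and 2.5 mM tranylcypromine positive control for full effect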
MRP resist rev: compounds reversing MRP-mediated drug resistance | H69AR cells + 2 uM doxorubicin, CellTiter-Glo, 72 h | differential viability (reversal), % at 10 µM | 85,000 tested, 0.04% active;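 active = viability drop by adding the cancer drug above about 55%, with treated viability meeting a 40% cutoff, limit read from the data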;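 also: viability without doxorubicin minus viability with 2 µM doxorubicin for each compound; larger differential means the compound sensitizes cells more to doxorubicin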
CYP2C9 activ: activators of human CYP2C9 | activation factor at 5 µM | 96,000 tested, 1.4% active | recombinant CYP2C9, luciferin-H conversion, luminescence; stronger effect = higher value; factor 1 = untreated enzyme, 0 = blocked | AID 1024 | P11712;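 active = activation factor of 2 or more for CYP2C9 at a 5 µM dose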;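 also: 0 = sulfaphenazole-blocked wells and 1 = vehicle-only wells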
CYP2C9 inhib: inhibitors of human CYP2C9; P11712; CYP2C9 Supersomes, luciferin-H conversion, luminescence; inhibition, % at 5 µM; 96,000 tested, 20% active; AID 777;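 active = blocking of liver enzyme CYP2C9 beyond about 50% at 5 µM, limit read from the data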
The depositor's hits bear a star; / = no result given.

SMILES | MRP1 act | CYP2C19 act | CYP2C19 inhib | MRP resist rev | CYP2C9 activ | CYP2C9 inhib
O=C1CC(c2ccc(F)cc2)CC(O)=C1C=NCCN1CCN(C(=O)Nc2ccccc2)CC1 (stereo not given) | 2 | 0.2 | 77* | 12 | 0.5 | 54*
CCCCNC(=O)c1c(N)n(/N=C/c2ccccn2)c2nc3ccccc3nc12 | -2 | 0.8 | 15 | / | 0.7 | 29
CCC1(C)Cc2c(sc(NC(=O)CCC(=O)O)c2C#N)CO1 (stereo not given) | -1 | 1.1 | -8 | 5 | 1 | 0
CC1CC(C)CN(CCCNC(=O)C2CCCN(c3nnc(N4CCCC4=O)s3)C2)C1 (stereo not given) | -3 | 1.1 | -13 | -3 | 1.1 | -15
Cc1ccc(-c2noc(-c3ccccc3Br)n2)cc1 | -4 | 1.1 | -7 | -2 | 1.3 | -27
COc1ccc(NC(=O)CSc2nc(C)cc(C(F)(F)F)n2)cc1 | 0 | 0.4 | 65* | 6 | 1.6 | -59
Cc1occc1-c1nnc(SCC(=O)Nc2ccccc2-c2ccccc2)n1C | 0 | 0.2 | 76* | 25 | 0.2 | 76*
COc1ccccc1C(OC(=O)c1cccs1)C(=O)NCC1CCCO1 (stereo not given) | 0 | 0.6 | 42 | / | 0.8 | 20
CCOC(=O)/C(=N\Nc1cc(C(F)(F)F)ccc1Cl)N(CC)CC | -1 | 0.2 | 80* | / | 0.6 | 42
O=C(CSc1nc2cc(Cl)ccc2s1)N1CCN(C(=O)c2ccco2)CC1 | -5 | 0.1 | 86* | -5 | 0.1 | 86*
CCOC(=O)Nc1cccc(Nc2ccccc2)c1 | -2 | 0.2 | 79* | 13 | 0.2 | 75*
Oc1ccc(N2CCN(C(c3ccncc3)c3nnnn3C3CCCC3)CC2)cc1 (stereo not given) | -4 | 0.5 | 52* | -5 | 0.5 | 48
CCOc1ccc(C(C)=O)cc1COc1ccc(-n2cnnn2)cc1 | 0 | 0 | 97* | 14 | 0.2 | 78*
Cc1ccc(-n2c(C)cc(C(=S)N3CCOCC3)c2C)cc1C | 0 | 0.1 | 87* | / | 0.6 | 37
O=C(N/N=C/c1ccc(OC2CSC2)cc1)c1ccccc1 | 0 | 1.1 | -11 | / | 0.9 | 6
Cc1ccc2cc3cc(C(=O)N4CCN(C(=O)c5ccco5)CC4)sc3nc2c1 | -2 | 0.4 | 64* | -8 | 0.5 | 47
O=C(CSCc1ccc(Cl)cc1Cl)Nc1nccs1 | -3 | / | / | / | / | /
CN(C)S(=O)(=O)c1cccc(C(=O)NC2CCCc3ccccc32)c1 (stereo not given) | -2 | 0.9 | 13 | 17 | 0.9 | 12
COc1ccc(Cl)cc1NC(=O)Cn1c(=O)n2nc(C)nc2c2ccccc21 | -5 | 0.4 | 59* | 1 | 0.7 | 34
CC(C)Cn1c(-c2ccc(C#N)cc2)nc2c1c(=O)[nH]c(=O)n2CC(C)C | -5 | 0.9 | 8 | -6 | 1 | -2
O=C(CSc1nnc(-c2ccccc2)o1)NC1CCS(=O)(=O)C1 (stereo not given) | -2 | / | / | / | / | /
CCCC(=O)NCCc1ccc(F)cc1 | 2 | 0.7 | 30 | 0 | 0.9 | 9
CCNC(=S)N/N=C/c1ccc(OCc2ccc(C(=O)OC)cc2)cc1 | 0 | / | / | / | / | /
Cc1ccc(N(CC(=O)Nc2cc(Cl)ccc2Oc2ccccc2)S(C)(=O)=O)cc1C | -6 | 0 | 99* | / | 0 | 98*
CC(C)CNc1oc(-c2ccco2)nc1C#N | 1 | / | / | -5 | / | /
SMILES | MRP1 act | CYP2C19 act | CYP2C19 inhib | MRP resist rev | CYP2C9 activ | CYP2C9 inhib
Cc1noc(C)c1CSc1ncnc2sc(C)c(C)c12 | 1 | 0.6 | 37 | 2 | 0.5 | 49
CC(=O)c1oc2ccccc2c1N | -2 | 0.9 | 12 | / | 0.9 | 6
CCC(=O)NC(NC(=S)Nc1ccc(S(N)(=O)=O)cc1)C(Cl)(Cl)Cl (stereo not given) | 1 | / | / | / | / | /
COc1ccc(-c2noc(-c3cccc(Cl)c3)n2)cc1OC | -3 | / | / | -8 | / | /
O=C(CCC(=O)c1cccs1)NCc1ccc(F)cc1 | 0 | 0.3 | 72* | / | 1.7 | -71
COC(=O)C1C(c2ccccc2)C(C(=O)N2CCOCC2)C1c1ccccc1 (stereo not given) | -1 | 0.2 | 84* | 17 | 0.8 | 22
CSc1ccc(NC(=O)N2CC=C(n3c(=O)[nH]c4ccccc43)CC2)cc1 | 0 | / | / | / | / | /
